From PubChem BioAssay AID540333 (Southern Research Specialized Biocontainment Screening …, 2011)
The campaign covered roughly 10,000 compounds. About 320 (3.2%) were called active. Only a selection was taken, and actives are over-represented in it overall. Values without a mark were called inactive. Rule as the data show it: active = CPE inhibition mostly above about 9.1% (no sharp cut-off); inactive = mostly below about 7.2%.

Experiment: antivirals protecting cells from dengue CPE – CPE readout, HTS (AID 540333)
Details: Dengue virus CPE inhibition in host cells, at 20 µM; hits give high values

SMILES	CPE inhibition
O=C(Nc1nc(-c2ccc(-c3ccccc3)cc2)cs1)C1=COCCO1	1.39%
COc1ccc(NC(=O)COC(=O)CNS(=O)(=O)c2ccc(F)c(F)c2F)cc1OC	inactive
Cc1ccccc1C(=O)NCCCCc1ccccc1	0.125%
CCCCNC(=O)c1onc(CSc2ccc(F)c(F)c2)c1C(=O)NCCCC	11.5% (active)
O=C(COC(=O)C1(c2ccccc2F)CCCC1)Nc1ncc(C(F)(F)F)cc1Cl	0.45%
CCn1cc(CNC(=O)c2cccc([N+](=O)[O-])c2)c(C)n1	0.4%
O=C(NCCCN1CCOCC1)c1onc(CSc2ccccc2)c1C(=O)NCCCN1CCOCC1	inactive
Cc1ccc(NC(=O)CC(C(=O)O)c2ccccc2)cc1 (stereo unspecified)	inactive
Cc1ccc(C(=O)c2ccccc2C(=O)OCC(=O)NCCc2ccccc2)cc1	1.41%
Cc1cccc(-n2c(C)cc(/C=C3/C(=N)N4C(c5ccccc5)=CSC4=NC3=O)c2C)c1	5.77%
O=c1c2ccccc2sc2ccc(Cl)cc12	0.48%
COc1ccc(/C=C/C(=O)c2cc(F)ccc2OC(=O)c2ccccc2C)cc1OC	inactive
CC(=O)Nc1ccc(S(=O)(=O)NCCSCc2cccc(Cl)c2)cc1	1.06%
CCOC(=O)C1=C(Nc2ccccc2)CC(C)(O)C(C(=O)OCC)C1c1ccccc1 (stereo unspecified)	0.14%
Cc1ccc(CCc2nnc(SCC(=O)Nc3ccccc3Cl)n2-c2ccccc2)o1	0.905%
COc1ccc(NS(=O)(=O)c2ccc3nc(COc4ccc(Cl)c(C)c4)[nH]c3c2)cc1	1.16%
Cc1ccccc1OCC(=O)N/N=C1\SCC(=O)N1Cc1ccccc1	inactive
Cc1ccc(OCCN(C)C)c([N+](=O)[O-])c1	0.995%
O=C(OC(C(=O)Nc1ccc(Cl)c(C(F)(F)F)c1)c1ccccc1)C1=COCCO1 (stereo unspecified)	16.4% (active)
CCOC(=O)c1c(C)[nH]c(C(=O)COC(=O)[C@H](C)NC(=O)c2ccccc2Cl)c1C	0.24%
Cc1cc(/C=N\NC(=O)CC(=O)NC2CCCCC2)c(C)n1-c1cccc(Cl)c1Cl	22.7% (active)
CC(C)[C@H](NS(=O)(=O)c1ccccc1)C(=O)OCC(=O)Nc1ccccc1Sc1ccccc1	24.5% (active)
CS(=O)(=O)N1CCN(c2ccc([N+](=O)[O-])c(NCc3ccc(Cl)cc3)c2)CC1	1.16%
Cc1ccc(NC(=S)NCC(C)C)cc1	inactive

SMILES	CPE inhibition
S=C(NCc1ccncc1)Nc1ccc(Cl)cc1	0.775%
CC1=C(C(=O)Nc2ccc(F)c(F)c2)C(c2cccs2)NC(=S)N1 (stereo unspecified)	0.675%
Cc1ccccc1-n1c(-c2csc(C)c2C)n[nH]c1=S	0.5%
CCN(CC)S(=O)(=O)c1cccc(NC(=O)CCSc2ccc(Cl)cc2)c1	11% (active)
Cc1ccc(SCC(=O)NCc2ccncc2)cc1	inactive
CCCCOC(=O)c1ccc(NC(c2ccc(C)cc2)P(=O)(OC)OC)cc1 (stereo unspecified)	41.4% (active)
CCC(OCC(O)CN1CCN(CCN2C(=O)c3cccc4cccc(c34)C2=O)CC1)c1ccccc1 (stereo unspecified)	inactive
O=S(=O)(c1ccccc1)N1CCN(C(=S)Nc2ccc(F)cc2)CC1	1.81%
Cc1ccc(S(=O)(=O)c2cc(OC(=O)c3ccco3)ccc2OC(=O)c2ccco2)cc1	0.235%
CCCCOC(=O)/C=C/c1ccc(OC(=O)OC)c(OC(=O)OC)c1	inactive
CN(c1ccccc1)S(=O)(=O)c1ccc(Cl)c(C(=O)NCCc2c[nH]c3ccccc23)c1	2.39%
COc1cc(C)c(S(=O)(=O)N2CCN=C2c2ccccc2)cc1C	inactive
CCn1cc([N+](=O)[O-])c(C(=O)N2N=C(c3ccc(OC)cc3OC)CC2c2ccccc2O)n1 (stereo unspecified)	0.7%
O=C(CN1CCN(C(=S)NC2CCCC2)CC1)Nc1ccc(Oc2ccccc2)cc1	12.1% (active)
COc1cc(C(=O)NNC(=S)NC(=O)c2ccc(Cl)cc2)cc(OC)c1OC	2.02%
Cc1sc(NC(=O)c2ccccc2)c(C(c2ccc(Cl)cc2)N2CCN(CCO)CC2)c1C (stereo unspecified)	inactive
O=C(C[n+]1cc(-c2ccc(Cl)cc2)n2c1CCC2)N1c2ccccc2Sc2ccccc21	2.13%
COC(=O)c1cc([N+](=O)[O-])ccc1N1CCN(Cc2ccccc2)CC1	0.06%
COc1ccc(O)c(C(=O)c2cc(C(=O)NCCc3ccccc3)c(=O)n(CCc3ccccc3)c2)c1	15.6% (active)
CCOC(=O)c1c(C)[nH]c(C(=O)/C(C#N)=C/c2ccc(OCC)cc2)c1C	0.085%
CC(=O)Nc1ccc(NC(=O)COC(=O)C2(c3ccc(Cl)cc3)CCCC2)cc1	0.545%
Cc1cc(C)n(C(=O)c2ccc([N+](=O)[O-])cc2[N+](=O)[O-])n1	0.325%
CC(C)CC(=O)NC(c1ccccc1Cl)c1c(O)ccc2ccccc12 (stereo unspecified)	69% (active)
CCCCN1CC(=O)N2[C@H](c3ccc(OC)cc3)[C@@H]3C(=O)N(CC)C(=O)[C@@H]3[C@]2(C)C1=O	inactive

SMILES	CPE inhibition
CC(=O)N1CCC2(CC1)CC(=O)c1cc(Cl)ccc1O2	inactive
CC(=O)Oc1ccc(N(C(C)=O)S(=O)(=O)c2cc([N+](=O)[O-])ccc2C)cc1	inactive
CCCCNc1c(-c2cccc(SC(C)CC)c2)nc2ccc(Cl)cn12 (stereo unspecified)	1.45%
CN(C)c1ccc(/C=N/NC(=S)NCc2ccco2)cc1	0.335%
Cn1cccc1CC(=O)N/N=C/C=C/c1ccccc1	0.02%
O=C1c2ccccc2NC(c2ccc(-c3cccc([N+](=O)[O-])c3)o2)N1O (stereo unspecified)	0.135%
S=C(Nc1ccc(Oc2ccc(NC(=S)NC3CCCCC3)cc2)cc1)NC1CCCCC1	25.8% (active)
Cc1ccc(SCCNC(=O)/C=C/c2cccc([N+](=O)[O-])c2)cc1	6.54%
O=C(NC(Cc1c[nH]c2ccccc12)C(=O)OCC(=O)c1cccc2ccccc12)c1cccs1 (stereo unspecified)	inactive
Cn1c(SCC(=O)N2c3ccccc3CCc3ccccc32)nnc1-c1ccc(O)cc1	inactive
COc1ccccc1NC(=O)C1=C(C)NC2=C(C(=O)CC(c3ccc(OC)c(OC)c3)C2)C1c1coc2ccccc2c1=O (stereo unspecified)	5.03%
CCCCn1c(O)c(N=NC(=O)c2ccco2)c2ccccc21	inactive
C=CCN1c2ccccc2[C@]23C[C@@H](C(=O)OC)N(C(=O)NC4CCCC4)C2=NC(C(=O)OC)=C(C(=O)OC)[C@H]13	0.19%
N#Cc1ccsc1NC(=O)CN(Cc1ccccc1)Cc1ccccc1	9.87% (active)
COCc1nnc(NC(=O)c2cc(OC)c(OC)cc2[N+](=O)[O-])s1	0.875%
O=C(NC(=S)NCC1CCCO1)c1cccs1 (stereo unspecified)	inactive
Cc1ccc(S(=O)(=O)NNC(=S)NC(=O)c2ccc([N+](=O)[O-])cc2)cc1	inactive
Cc1ccc(NC(=S)c2ccccc2)cc1	inactive
O=C(NN1C(=O)/C(=C\c2cccnc2)SC1=S)C(c1ccccc1)c1ccccc1	inactive
CCCCn1c(N)c(NCCC)c(=O)[nH]c1=O	inactive
CC(=O)Nc1ccc(Nc2nc(C)c([N+](=O)[O-])c(Nc3ccc(NC(C)=O)cc3)n2)cc1	inactive
COc1cc(OC)cc(-c2c(-c3cccs3)c3cc(-c4cccc5[nH]ccc45)ccc3n2C)c1	11.7% (active)
CC(NC(=O)/C(C#N)=C/c1cn(-c2ccccc2)nc1-c1ccc(F)cc1)c1ccccc1 (stereo unspecified)	8.04% (active)
CNC(=O)/C(C#N)=C/c1c(N(Cc2ccccc2)Cc2ccccc2)nc2c(C)cccn2c1=O	17% (active)

SMILES	CPE inhibition
Cc1ccc(-n2c(C)cc(/C=N\NC(=O)CC(=O)NC(C)C)c2C)cc1	inactive
CCOc1ccc2c(c1)c(N=NC(=N)N)c(O)n2C	0.04%
COC(=O)c1c(NC(=O)CN2CCC3(O)CCCCC3C2c2ccc(F)cc2)sc(C)c1C (stereo unspecified)	27.5% (active)
CC(C)(C)NC(=O)C(c1cccs1)N(CC1CCCO1)C(=O)c1ccc(-c2ccccc2)[nH]1 (stereo unspecified)	28.6% (active)
CC(C)CC1Nc2ncnc(N3CCN(c4ccccn4)CC3)c2N(Cc2ccc(Cl)cc2)C1=O (stereo unspecified)	9.66% (active)
C/C(=N\NC(=O)c1cccc(S(=O)(=O)Nc2ccccc2Cl)c1)c1ccco1	inactive
Cc1ccc(NC(=O)COC(=O)c2ccccc2Nc2ccccc2)cc1	1.36%
Cc1ccc(CCNC(=O)CN(C)S(=O)(=O)c2cnc[nH]2)cc1	inactive
Cn1cnnc1SCC(=O)Nc1cc(S(=O)(=O)N2CCCCCC2)ccc1Cl	inactive
COc1cc(OC)cc(-c2c(-c3ccc(F)cc3)c3cc(-c4cnc(OC)nc4)ccc3n2C)c1	2.91%
COc1cc2c(cc1OC)CN(c1ccc([N+](=O)[O-])cc1C#N)CC2	0.37%
O=C(NC1(C(F)(F)F)NC(=O)N(CCc2ccccc2)C1=O)C1CC1 (stereo unspecified)	inactive
COc1ccc(-c2nc3ccccn3c2/N=C/c2ccc(OC)c(OC)c2)cc1O	0.31%
S=C(Nc1ccc(OCc2ccccc2)cc1)Nc1cccc(Cl)c1Cl	0.45%
CCOC(=O)c1cc[n+](CC(=O)c2ccc(F)cc2)cc1	inactive
O=C(N/N=C/c1cc([N+](=O)[O-])ccc1O)NC12CC3CC(CC(C3)C1)C2	0.635%
CC[C@@]12C(=O)N(c3cccc(Br)c3)C(=O)N1[C@H](c1cccc(C)c1)[C@@H]1C(=O)N(Cc3ccccc3)C(=O)[C@@H]12	12.7% (active)
CCOC(=O)c1c(NC(=S)Nc2ccc(OC)cc2)sc2c1CCC2	inactive
O=C(O)c1cccc(-c2nc3ccccc3[nH]2)c1	0.345%
O=C(NCC1CCCO1)C(c1cccs1)N(Cc1ccccc1)C(=O)c1ccc(-c2ccccc2)[nH]1 (stereo unspecified)	8.12%
Cc1ccc(Oc2nc3ccccn3c(=O)c2/C=C(\C#N)C(=O)Nc2c(C)n(C)n(-c3ccccc3)c2=O)c(C)c1	0.875%
COCCCN(C(=S)Nc1ccc(C)cc1Cl)C(C)c1ccncc1 (stereo unspecified)	inactive
Cc1ccc(NC(=O)CCNC(=O)c2ccccc2Cl)cc1S(=O)(=O)N(C)C	0.01%
Cc1ccc(Nc2ccc(C(=O)NCCc3ccccc3)cn2)cc1	0.525%
